Measured values taken from PubChem BioAssay (EPA / NIEHS).
Values joined by “and” are separate entries in the source; they are usually repeats but may differ in a detail not shown here. Equal entries are not always repeated. Records with an inconclusive call do not appear. Some structures have more than one record in an assay (separate samples or runs), and their calls can disagree. Active and inactive are the calls of the source. Rule for the calls, unless noted: active = hit-call score of the fitted dose curve at least 0.9, where 1 is the maximum; inactive = score below 0.9.

Legend:
[1] = target: Peroxisome proliferator-activated receptor gamma (Homo sapiens) (UniProt P37231); test: OT_PPARg_PPARgSRC1_0480: Odyssey Thera (OT) 8-hour Protein-Complementation Assay for Peroxisome Proliferator-activated Receptor Gamma / SRC-1 Co-activator (AID 2283387; active = hit-call score of the fitted dose curve at least 0.9, where 1 is the maximum;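 note: nuclear to cytoplasmic split Venus YFP fluorescence ratio reporting PPARg SRC-1 interaction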)
Method in brief: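 HEK293T transiently transfected with PPARg and SRC-1 fused to Venus YFP fragments, compounds 8 h at 37C. Fixed, Draq5-stained cells imaged; nuclear/cytoplasmic 488 nm fluorescence ratio over at least 350 cells per image; gain fitted versus DMSO.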

[2] = read-out: Interleukin-8 (IL8), CXCL8 (gene 3576); test: BSK_hDFCGF_IL8: BioMAP Diversity Plus: hDFCGF Assay for Interleukin-8 (IL8) Biomarker Activity (AID 2283058); settings: primary human foreskin fibroblasts; actives raise or lower the signal
Method in brief: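 ELISA read-out of IL-8 from primary human foreskin fibroblast cultures taken 24 h after dosing; values are bidirectional fits relative to DMSO vehicle.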

[3] = BSK_hDFCGF_Proliferation: Cell Proliferation Assessment in the BioMAP Diversity Plus: hDFCGF Assay (AID 2283059); settings: primary human foreskin fibroblasts;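 note: curves fitted for both rise and fall of signal versus DMSO baseline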
Method in brief: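 Primary human foreskin fibroblasts, sub-confluent; […]; 10% TCA fix, 0.1% SRB stain, A560 total protein. Gain/loss fitted bidirectionally vs DMSO control.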

[4] = read-out: TIMP metallopeptidase inhibitor 1 (TIMP1), TIMP1 (gene 7076); test: BSK_hDFCGF_TIMP1: BioMAP Diversity Plus: hDFCGF Assay for TIMP metallopeptidase inhibitor 1 (TIMP1) Biomarker Activity (AID 2283062); settings: primary human foreskin fibroblasts; actives raise or lower the signal
Method in brief: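 ELISA readout of TIMP-1 from human dermal foreskin fibroblast cultures 24 h post-dosing. Curves were fitted in both directions against DMSO baseline, with SRB total-protein staining in parallel cultures as a cytotoxicity check.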

[5] = read-out: Monokine induced gamma interferon (MIG), CXCL9 (gene 4283); test: BSK_hDFCGF_MIG: BioMAP Diversity Plus: hDFCGF Assay for Monokine induced gamma interferon (MIG) Biomarker Activity (AID 2283063); settings: primary human foreskin fibroblasts; actives raise or lower the signal
Method in brief: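 Fibroblasts (human foreskin, primary) dosed, 24 h, MIG by ELISA; fit bidirectional vs DMSO.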

[6] = read-out: Matrix Metallopeptidase 1 (MMP1), MMP1 (gene 4312); test: BSK_hDFCGF_MMP1: BioMAP Diversity Plus: hDFCGF Assay for Matrix Metallopeptidase 1 (MMP1) Biomarker Activity (AID 2283064); settings: primary human foreskin fibroblasts; actives raise or lower the signal
Method in brief: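 Primary human foreskin fibroblasts in the hDFCGF system were dosed with test chemical, and MMP1 was measured by ELISA 24 h later. Values come from bidirectional curve fitting against the DMSO baseline.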

[7] = read-out: Vascular cell adhesion molecule 1 (VCAM1), VCAM1 (gene 7412); test: BSK_hDFCGF_VCAM1: BioMAP Diversity Plus: hDFCGF Assay for Vascular cell adhesion molecule 1 (VCAM1) Biomarker Activity (AID 2283065); settings: primary human foreskin fibroblasts; actives raise or lower the signal;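 for AC50: VCAM-1 protein level quantified by ELISA after 24 h chemical exposure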
Method in brief: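 ELISA read-out of VCAM-1 on human skin fibroblasts, 24 h post-dose; gain or loss of signal fitted bidirectionally against DMSO baseline.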

[8] = read-out: Plasminogen activator inhibitor-1 (PAI1), SERPINE1 (gene 5054); test: BSK_hDFCGF_PAI1: BioMAP Diversity Plus: hDFCGF Assay for Plasminogen activator inhibitor-1 (PAI1) Biomarker Activity (AID 2283066); settings: primary human foreskin fibroblasts; actives raise or lower the signal
Method in brief: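 Primary dermal fibroblasts (human foreskin), hDFCGF system; compound 24 h; PAI-1 by ELISA; bidirectional fit vs DMSO control.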

[9] = read-out: Intercellular Adhesion Molecule 1 (ICAM1), ICAM1 (gene 3383); test: BSK_KF3CT_ICAM1: BioMAP Diversity Plus: KF3CT Assay for Intercellular Adhesion Molecule 1 (ICAM1) Biomarker Activity (AID 2283067); settings: primary human keratinocytes with fibroblasts; actives raise or lower the signal
Method in brief: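 ELISA readout of ICAM-1; KF3CT human skin co-culture (keratinocytes + foreskin fibroblasts), 24 h post-dose; gain/loss fit vs DMSO baseline.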

[10] = read-out: Interferon-gamma inducible Protein 10 (IP10), CXCL10 (gene 3627); test: BSK_KF3CT_IP10: BioMAP Diversity Plus: KF3CT Assay for Interferon-gamma inducible Protein 10 (IP10) Biomarker Activity (AID 2283068); settings: primary human keratinocytes with fibroblasts; actives raise or lower the signal
Method in brief: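 In a primary skin co-culture of keratinocytes and fibroblasts, IP-10 is quantified by ELISA at 24 h after dosing. SRB staining of parallel wells monitors overt toxicity. Curves are fitted both directions against DMSO.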

[11] = BSK_KF3CT_SRB: Viability Assessment in the BioMAP Diversity Plus: KF3CT Assay (AID 2283069); settings: primary human keratinocytes with fibroblasts;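 note: total protein by sulforhodamine B staining as a cytotoxicity measure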
Method in brief: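 Human primary keratinocyte plus foreskin fibroblast co-culture exposed to chemicals for 24 h. Total protein measured by 0.1% sulforhodamine B staining after 10% TCA fixation, read at 560 nm; bidirectional fitting versus DMSO baseline.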

[12] = read-out: C-C motif chemokine 2 (Homo sapiens) (UniProt P13500); test: BSK_KF3CT_MCP1: BioMAP Diversity Plus: KF3CT Assay for Monocyte Chemoattractant Protein 1 (MCP1/CCL2) Biomarker Activity (AID 2283073); settings: primary human keratinocytes with fibroblasts; actives raise or lower the signal
Method in brief: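 KF3CT skin co-culture (keratinocytes/foreskin fibroblasts), 24 h post-dose; MCP-1 by ELISA; gain/loss of signal fit bidirectionally vs DMSO baseline.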

[13] = read-out: urokinase plasminogen activator (uPA), PLAU (gene 5328); test: BSK_KF3CT_uPA: BioMAP Diversity Plus: KF3CT Assay for urokinase plasminogen activator (uPA) Biomarker Activity (AID 2283075); settings: primary human keratinocytes with fibroblasts; actives raise or lower the signal
Method in brief: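 Human keratinocyte plus foreskin fibroblast primary co-culture exposed to chemical for 24 h. uPA levels were quantified by ELISA, and activity was fitted bidirectionally against a DMSO negative-control baseline.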

CD40, CD40 (gene 958) = test: BSK_LPS_CD40: BioMAP Diversity Plus: LPS Assay for CD40 Biomarker Activity (AID 2283076); settings: primary human HUVEC with PBMC; actives raise or lower the signal
Method in brief: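 ELISA readout of CD40 in HUVEC/PBMC co-culture (BSK_LPS system), 24 h post-dosing; bidirectional curve fit, DMSO baseline; parallel SRB total-protein staining for cytotoxicity.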

[14] = BSK_LPS_SRB: Viability Assessment in the BioMAP Diversity Plus: LPS Assay (AID 2283079); settings: primary human HUVEC with PBMC;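 note: total protein by sulforhodamine B absorbance as a cytotoxicity measure; measured one day after compound addition; fitted in both directions against DMSO so loss or gain of signal counts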
Method in brief: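 HUVEC + PBMC co-culture, LPS-stimulated; compound 24 h. 10% TCA fix, 0.1% SRB stain, A560. Bidirectional fit vs DMSO.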

[15] = read-out: Macrophage colony-stimulating factor (MCSF), CSF1 (gene 1435); test: BSK_LPS_MCSF: BioMAP Diversity Plus: LPS Assay for Macrophage colony-stimulating factor (MCSF) Biomarker Activity (AID 2283083); settings: primary human HUVEC with PBMC; actives raise or lower the signal
Method in brief: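 HUVEC + PBMC co-culture (human primary), 24 h post-dose; M-CSF by ELISA; gain/loss of signal fitted bidirectionally vs DMSO baseline.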

[16] = read-out: Tissue Factor, F3 (gene 2152); test: BSK_LPS_TissueFactor: BioMAP Diversity Plus: LPS Assay for Tissue Factor Biomarker Activity (AID 2283084); settings: primary human HUVEC with PBMC; actives raise or lower the signal
Method in brief: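 HUVEC/PBMC co-culture, LPS-activated; CD142 ELISA read 24 h post-dose; bidirectional curve fit vs DMSO negative control.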

[17] = read-out: Vascular cell adhesion molecule 1 (VCAM1), VCAM1 (gene 7412); test: BSK_LPS_VCAM1: BioMAP Diversity Plus: LPS Assay for Vascular cell adhesion molecule 1 (VCAM1) Biomarker Activity (AID 2283086); settings: primary human HUVEC with PBMC; actives raise or lower the signal
Method in brief: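 HUVEC + PBMC co-culture, LPS system; compound 24 h; VCAM-1 by ELISA; bidirectional fit vs DMSO control; parallel SRB (0.1%, TCA-fixed, 560 nm) for cytotoxicity.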

[18] = read-out: Interleukin-8 (IL8), CXCL8 (gene 3576); test: BSK_SAg_IL8: BioMAP Diversity Plus: SAg Assay for Interleukin-8 (IL8) Biomarker Activity (AID 2283094); settings: primary human HUVEC with PBMC; actives raise or lower the signal
Method in brief: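 ELISA read-out of IL-8 in a primary human vascular co-culture (umbilical vein endothelium plus PBMC), taken 24 h after compound addition. Values derive from bidirectional fits against DMSO negative controls.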

[19] = BSK_SAg_SRB: Viability Assessment in the BioMAP Diversity Plus: SAg Assay (AID 2283096); settings: primary human HUVEC with PBMC;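 note: cells read one day after compound addition; hits may be either gain or loss of signal compared with DMSO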
Method in brief: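 Endothelial/PBMC primary human co-culture; compound 24 h; fix 10% TCA, stain 0.1% SRB, A560; protein content as cytotoxicity proxy; bidirectional curve fit, DMSO = baseline.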

Measured: AC50

Sequence of Peroxisome proliferator-activated receptor gamma (Homo sapiens) (P37231 whole entry, looked up, the tested form may be a part): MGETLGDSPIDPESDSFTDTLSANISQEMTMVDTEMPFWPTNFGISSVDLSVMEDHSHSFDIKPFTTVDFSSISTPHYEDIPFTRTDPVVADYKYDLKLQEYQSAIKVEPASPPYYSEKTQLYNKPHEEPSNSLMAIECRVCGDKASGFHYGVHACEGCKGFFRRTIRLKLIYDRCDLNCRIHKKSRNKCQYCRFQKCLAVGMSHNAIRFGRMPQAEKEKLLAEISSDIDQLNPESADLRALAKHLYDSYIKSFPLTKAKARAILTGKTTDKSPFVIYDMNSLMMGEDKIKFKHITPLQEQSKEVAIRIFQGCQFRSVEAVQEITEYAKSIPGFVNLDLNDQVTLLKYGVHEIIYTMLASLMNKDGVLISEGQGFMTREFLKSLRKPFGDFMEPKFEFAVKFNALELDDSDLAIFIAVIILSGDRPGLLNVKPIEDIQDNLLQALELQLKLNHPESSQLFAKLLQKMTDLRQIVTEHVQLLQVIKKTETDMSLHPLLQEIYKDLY

CC(C)(Cl)Cl
inactive: [1]

O=S(=O)(O)OOS(=O)(=O)O
inactive: [1]

O=[N+]([O-])O
inactive: all assays above

CCOC(=O)NC(=S)Nc1ccccc1NC(=S)NC(=O)OCC
inactive: [1]

O=C(O)CCCc1ccc(N(CCCl)CCCl)cc1
inactive: [2] | [4] | [5] | [6] | [7] | [8] | [11] | [12] | [13]
active: [3] 6.32 µM and 5.54 µM | [9] 20 µM | [10] 31.9 µM and 36.2 µM | [12] 30 µM | CD40, CD40 (gene 958) 20 µM | [14] 20 µM | [15] 17.7 µM and 20 µM | [16] 20 µM and 12.5 µM | [17] 20 µM and 28.3 µM | [18] 20 µM and 10.2 µM | [19] 20 µM and 10.3 µM

O=C(CCl)c1ccccc1
active: [2] 7.52 µM | [3] 1.4 µM | [4] 5.12 µM | [5] 6.78 µM | [6] 9.79 µM | [7] 2.56 µM | [8] 6.44 µM | [9] 21.3 µM | [10] 13.8 µM | [11] 30.9 µM | [12] 32 µM | [13] 30 µM | CD40, CD40 (gene 958) 4.58 µM | [14] 15.2 µM | [15] 4.37 µM | [16] 5.81 µM | [17] 3.68 µM | [18] 5.88 µM | [19] 14 µM
inactive: [1]

CC(C)COP(=O)(OCC(C)C)OCC(C)C
not listed: [1]
inactive: all other assays above

[CH3][Sn]([CH3])([Cl])[Cl]
inactive: [1]

CC(C)(C)C(O)C(Oc1ccc(-c2ccccc2)cc1)n1cncn1 (centres undefined)
not listed: [1]
inactive: all other assays above

CCCOC(=O)c1ccccc1C(=O)OCCC
active: [15] 7.39 µM
not listed: [1]
inactive: all other assays above

O=C=Nc1ccccc1
inactive: [1]

CC(C)(C)C(=O)CCl
active: [7] 12.2 µM | [8] 0.405 µM | CD40, CD40 (gene 958) 28.7 µM | [15] 30.4 µM | [17] 24.3 µM
not listed: [1]
inactive: all other assays above

C=CC(=O)OCC(CC)CCCC (centres undefined)
active: [3] 30.3 µM | [4] 27.5 µM | [5] 30.5 µM | [6] 30.4 µM | [7] 16 µM | [8] 20 µM | [13] 0.016 µM | [17] 7.48 µM
inactive: all other assays above

CN(C)C(=O)C(c1ccccc1)c1ccccc1
inactive: [1]

COc1cc(OC)nc(Oc2cccc(Oc3nc(OC)cc(OC)n3)c2C(=O)O)n1
inactive: [1]

O=C1C=CC(=O)C=C1
active: [3] 11.2 µM and 2.81 µM | [4] 20 µM and 13.2 µM | [5] 11.2 µM and 28.8 µM | [6] 32.2 µM and 26.5 µM | [7] 19 µM and 12.8 µM | [8] 20 µM and 19.2 µM | [9] 24.5 µM and 21.7 µM | [10] 27.8 µM and 24.1 µM | [12] 27.7 µM and 16.1 µM | [13] 30.9 µM and 30.6 µM | CD40, CD40 (gene 958) 12.3 µM and 20 µM | [15] 20 µM and 28.7 µM | [17] 20 µM
inactive: [2] | [11] | [14] | [16] | [18] | [19]

Nc1ccccc1
inactive: [1]

Oc1ccc(Cl)cc1
inactive: [1]

O=P1(NCCCl)OCCCN1CCCl (centres undefined)
not listed: [1]
inactive: all other assays above

O=P(O)(Oc1ccccc1)Oc1ccccc1
inactive: [1]

CCc1cccc(C)c1N(C(=O)CCl)[C@@H](C)COC
inactive: [1]

Cc1cc(C)c(C2=C(OC(=O)CC(C)(C)C)C3(CCCC3)OC2=O)c(C)c1
inactive: [1]

CCCC=NO
inactive: [1]

CCOP(=O)(OCC)OCC
inactive: [1]

CCOP(O)OCC
inactive: [1]
